Measurements reported in PubChem BioAssay.
Calls of active or inactive are those of the source.

Key:
[1] = tested on: Plasmodium falciparum Sir2 (PF13_0152, Sir2A); experiment: pfSir2 binders on small-molecule microarrays, primary screen, biochemical, small-molecule microarray, 635 nm fluorescence (AID 1098); conditions: small-molecule microarray binding, fluorescence 635 nm; higher = more signal;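 also: score merges spot fluorescence intensity with its signal-to-noise ratio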
[2] = small-molecule microarray binders of probe aDKK1, primary screen, biochemical, biotinylated probe, 635/667 nm fluorescence (AID 1099); conditions: higher = more signal;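 also: score merges 667nm spot fluorescence with signal to noise across triplicate slides; reference of the scale not given here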
[3] = small-molecule microarray binders of probe aCHRDL2, primary screen, biochemical, biotinylated probe, 635/667 nm fluorescence (AID 1100); conditions: higher = more signal
[4] = splicing luciferase reporter signal modulators, primary screen, spliceosome inhibition project, cell-based, HEK293, splice +/- reporter (AID 1101); conditions: luminescence, 24 h, higher = more signal, called active from +8 up or from −8 down;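 also: HEK293 cells carrying a splicing-competent luciferase reporter gene; test concentration not given here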
[5] = molecular target: Fibroblast growth factor 10 (Homo sapiens) (UniProt O15520); experiment: FGF10 binders on small-molecule microarrays, primary screen, biochemical, small-molecule microarray, 635 nm fluorescence (AID 1102); conditions: FGF10 binding, fluorescence 635 nm, higher = more signal
[6] = tested on: glycogen synthase kinase-3 (GSK3A per assay name; protocol says GSK3B); experiment: GSK3 binders on small-molecule microarrays, primary screen, biochemical, small-molecule microarray, 635 nm fluorescence, GSK3A (AID 1103); conditions: small-molecule microarray binding, fluorescence 635 nm; higher = more signal; also: the record names both GSK3A and GSK3B
[7] = molecular target: Epidermal growth factor receptor (Homo sapiens) (UniProt P00533); experiment: EGFR binders on small-molecule microarrays, primary screen, biochemical, small-molecule microarray, 635 nm fluorescence (AID 1104); conditions: EGFR binding, higher = more signal;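 also: score merges 667 nm emission intensity with spot signal to noise over triplicate slides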
[8] = molecular target: Follistatin-related protein 3 (Homo sapiens) (UniProt O95633); experiment: FSTL3 binders on small-molecule microarrays, primary screen, biochemical, small-molecule microarray, 635 nm fluorescence (AID 1105); conditions: FSTL3 binding, higher = more signal;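 also: score merges emission near 667 nm and signal to noise per printed spot across three slides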
[9] = molecular target: Dickkopf-related protein 1 (Homo sapiens) (UniProt O94907); experiment: DKK1 binders on small-molecule microarrays, primary screen, biochemical, small-molecule microarray, 635 nm fluorescence scan (AID 1106); conditions: DKK1 binding, higher = more signal;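 also: score merges emission near 667 nm with signal to noise over three replicate slides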
[10] = tested on: Inhibin beta A chain (activin A); experiment: INHBA (activin A) binders on microarrays, primary screen, biochemical, small-molecule microarray, 635 nm fluorescence scan (AID 1107); conditions: small-molecule microarray binding, higher = more signal;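 also: mouse activin A protein probed at 4.33 µg/mL on printed slides; score merges bound-protein fluorescence near 667 nm with spot signal-to-noise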

Sequence of Follistatin-related protein 3 (Homo sapiens) (O95633 whole entry, looked up): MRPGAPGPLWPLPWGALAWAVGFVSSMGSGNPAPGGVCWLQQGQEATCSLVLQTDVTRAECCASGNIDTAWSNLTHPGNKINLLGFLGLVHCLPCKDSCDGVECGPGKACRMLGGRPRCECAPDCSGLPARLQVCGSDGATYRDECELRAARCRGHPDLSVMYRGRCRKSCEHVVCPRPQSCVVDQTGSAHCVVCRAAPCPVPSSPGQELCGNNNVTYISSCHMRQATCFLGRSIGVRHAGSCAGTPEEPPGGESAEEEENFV
Sequence of Dickkopf-related protein 1 (Homo sapiens) (O94907 whole entry, looked up): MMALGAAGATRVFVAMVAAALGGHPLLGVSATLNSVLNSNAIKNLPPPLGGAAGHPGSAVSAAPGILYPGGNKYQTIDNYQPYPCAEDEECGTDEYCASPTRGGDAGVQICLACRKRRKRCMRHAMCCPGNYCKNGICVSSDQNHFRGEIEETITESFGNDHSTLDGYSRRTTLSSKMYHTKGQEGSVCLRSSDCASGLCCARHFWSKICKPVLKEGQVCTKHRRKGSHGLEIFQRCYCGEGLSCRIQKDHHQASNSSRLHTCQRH
Sequence of Fibroblast growth factor 10 (Homo sapiens) (O15520 whole entry, looked up): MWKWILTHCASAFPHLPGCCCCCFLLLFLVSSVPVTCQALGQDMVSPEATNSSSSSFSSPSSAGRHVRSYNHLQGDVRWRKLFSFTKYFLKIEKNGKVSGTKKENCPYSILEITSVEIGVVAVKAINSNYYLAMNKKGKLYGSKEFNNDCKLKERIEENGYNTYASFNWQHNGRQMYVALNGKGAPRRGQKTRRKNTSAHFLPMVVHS
Sequence of Epidermal growth factor receptor (Homo sapiens) (P00533 whole entry, looked up): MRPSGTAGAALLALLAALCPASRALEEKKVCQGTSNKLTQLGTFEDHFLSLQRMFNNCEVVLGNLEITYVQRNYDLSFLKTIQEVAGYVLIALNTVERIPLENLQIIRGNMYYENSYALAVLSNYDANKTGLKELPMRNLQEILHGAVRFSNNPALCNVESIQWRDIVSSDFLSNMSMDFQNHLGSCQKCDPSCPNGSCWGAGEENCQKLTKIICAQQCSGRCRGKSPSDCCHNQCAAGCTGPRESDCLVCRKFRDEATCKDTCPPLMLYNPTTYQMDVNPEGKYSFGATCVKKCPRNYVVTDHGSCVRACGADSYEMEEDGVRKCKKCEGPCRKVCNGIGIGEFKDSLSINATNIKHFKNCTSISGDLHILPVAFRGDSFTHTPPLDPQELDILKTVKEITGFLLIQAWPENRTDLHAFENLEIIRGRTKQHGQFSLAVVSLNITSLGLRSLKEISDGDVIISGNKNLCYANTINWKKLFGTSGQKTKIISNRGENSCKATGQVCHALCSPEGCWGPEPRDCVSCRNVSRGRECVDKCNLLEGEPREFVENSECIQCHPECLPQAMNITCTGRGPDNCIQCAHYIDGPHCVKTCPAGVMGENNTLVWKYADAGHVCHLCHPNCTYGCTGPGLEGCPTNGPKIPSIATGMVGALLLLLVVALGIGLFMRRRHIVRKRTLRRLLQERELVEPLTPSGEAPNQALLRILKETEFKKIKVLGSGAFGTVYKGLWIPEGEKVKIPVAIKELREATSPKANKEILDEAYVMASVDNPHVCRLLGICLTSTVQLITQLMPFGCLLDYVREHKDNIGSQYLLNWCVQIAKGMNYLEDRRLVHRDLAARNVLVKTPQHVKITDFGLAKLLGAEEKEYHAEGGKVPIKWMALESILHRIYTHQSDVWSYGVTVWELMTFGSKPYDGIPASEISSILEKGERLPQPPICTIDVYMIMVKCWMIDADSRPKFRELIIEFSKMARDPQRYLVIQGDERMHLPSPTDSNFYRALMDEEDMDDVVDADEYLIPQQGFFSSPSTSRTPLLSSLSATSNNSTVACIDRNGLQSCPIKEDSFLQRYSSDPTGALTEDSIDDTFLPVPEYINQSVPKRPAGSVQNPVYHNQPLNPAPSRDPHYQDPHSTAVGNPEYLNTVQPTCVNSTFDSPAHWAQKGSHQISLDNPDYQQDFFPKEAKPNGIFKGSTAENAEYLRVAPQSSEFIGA

| SMILES | composite z-score [1] | composite z-score [2] | composite z-score [3] | z-score [4] | composite z-score [5] | composite z-score [6] | composite z-score [7] | composite z-score [8] | composite z-score [9] | composite z-score [10] |
| --- | --- | --- | --- | --- | --- | --- | --- | --- | --- | --- |
| Cc1ccc(F)cc1S(=O)(=O)N[C@@H]1CCN(Cc2ccc(Oc3ccccc3)cc2)C1 | 0.499 | -0.392 | -0.38 | 1.25 (inactive) | 0.271 | -0.632 | -0.0463 | 0.626 | 0.47 | 0.192 |
| CC(C)NC(=O)[C@@]1(C)c2ccccc2C(=O)N(C(C)C)[C@H]1c1ccc(CO)cc1 | 1.58 | -0.123 | 0.925 | 0.0862 (inactive) | -1.09 | -0.643 | -1.68 | -0.673 | -1.81 | -1.53 |
| NCCCCCNC(=O)[C@@H]1C[C@@H]2C(=O)N[C@@H](CCCCN)C(=O)N2[C@@H]1c1cccc(OCCO)c1 | 0.858 | 1.24 | 0.826 | -0.107 (inactive) | 0.699 | 0.642 | -0.0511 | 1.44 | 0.969 | 0.428 |
| CN(C)C(=O)[C@]1(CCC(=O)OC(C)(C)C)N=C(c2ccc(OCCCO)cc2)O[C@@H]1c1ccccc1 | 0.11 | 0.937 | 1.01 | -0.403 (inactive) | 0.617 | 1.11 | -0.0133 | 0.011 | -0.136 | 0.12 |
| CCOc1cc(C(O)C2C=CC3C(=O)N(C)C(=O)C3N2N2CCCCC2)ccc1O (stereo not given) | 1.56 | 0.637 | 0.101 | 0.377 (inactive) | 0.264 | -0.37 | 0.287 | 0.276 | 0.164 | 0.898 |
| CCCC[C@@H]1C[C@H]1[C@@H](NC(=O)c1ccccc1)c1ccc(Cl)cc1 | -1.24 | 0.15 | 1.01 | -1.93 (inactive) | -1.38 | -1.78 | -1.77 | -2.35 | -1.36 | 0.39 |
| CCOC(=O)C1=CC[C@@H](c2ccccc2C(F)(F)F)N(S(=O)(=O)c2ccc(C)cc2)C1 | 1.23 | 1.27 | 1.18 | -2.27 (inactive) | 1.18 | 0.914 | 0.29 | 1.12 | -0.144 | 0.685 |
| CC1CC/C=C\[C@H]2OC34C=CCN(C(C)C)C(=O)[C@H]3N(CCCCCO)C(=O)[C@@H]4C2C(=O)O1 (stereo not given in full) | 0.382 | -0.0733 | 0.655 | -0.356 (inactive) | -0.82 | -0.609 | -1.4 | -1.05 | -1.73 | -0.15 |
| O=C1O[C@@H](c2ccccc2)[C@@H](c2ccccc2)N2[C@@H](c3ccc(O)cc3)[C@]3(C(=O)Nc4ccc(C#CC5=CCCCC5)cc43)[C@@H](C(=O)N3CCN(c4ncccn4)CC3)[C@H]12 | 1.59 | -0.446 | -0.0675 | -0.339 (inactive) | 1.33 | 1.28 | 0.383 | 0.872 | 0.283 | -0.0915 |
| COC(=O)[C@@]1(Cc2ccc(OC)cc2)[C@H]2c3cc(C(=O)N(C)C)n(Cc4nc5ccccc5[nH]4)c3C[C@H]2CN1C(=O)c1ccccc1 | 0.432 | 0.956 | 0.958 | -1.21 (inactive) | 1.09 | 1.23 | 0.0916 | 1.35 | -0.463 | 0.777 |
| CC[C@H]1C2=C3C(CC[C@H]4C(OCc5ccc(F)cc5C(F)(F)F)OC[C@](C)([C@@H]34)N(C(=O)OC(C)(C)C)C2)C2COC(=O)OCC21 (stereo not given in full) | 0.282 | 0.817 | 1.12 | -0.499 (inactive) | -0.0217 | 0.737 | 0.128 | 0.719 | -1.02 | 1.06 |
| COCCOC(=O)N1C(=O)[C@@]2(c3cc(C#CC4(O)CCCCCC4)ccc31)[C@H](C(N)=O)[C@H]1C(=O)O[C@H](c3ccccc3)[C@H](c3ccccc3)N1[C@@H]2c1ccccc1OCCO | 1.28 | 0.919 | -0.423 | -1.96 (inactive) | 1.15 | 1.3 | 0.639 | 1.16 | 0.974 | -0.505 |
| Cc1ccc(S[C@]2(C(=O)NCc3ccccc3)CC(=O)N(C(C)C)[C@@H]2c2ccc(CO)cc2I)cc1 | 0.169 | 0.378 | 1.16 | 0.0407 (inactive) | -0.991 | -0.687 | -0.474 | -1.04 | -1.67 | 0.929 |
